Measured values as given in PubChem BioAssay AID1463 (National Center for Advancing Translational Sciences (NCATS), 2008).
Hit rate of the full screen: of about 280,000 compounds, about 2,600 (0.93%) were called active. Roughly 8% stayed inconclusive and do not appear here. The sample as a whole holds a higher share of actives than the screen did. Unmarked numbers belong to inactive results. The call rests on the fitted dose curve; in most records, active means well fitted curve in the direction sought with a large enough effect; inconclusive means small, poorly fitted or top-dose-only effect; inactive means flat fitted curve, though single readings scatter.

Test: Counterscreen qHTS for Inhibitors of Tau Fibril Formation, Fluorescence Polarization; further: nearly all actives have a fitted effect of over 55% in size
Conditions: tau K18 P301L Alexa594 fluorescence, heparin fibrillization; series mostly up to 57.7 µM; activity change, negative = decrease: at the top concentration
How it was run: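 Human tau K18 P301L (15 uM unlabeled, 0.24 uM Alexa 594-labeled) in 100 mM sodium acetate pH 7 with 20 uM heparin, 6 hr at 37 C. ThT 30 uM added, 1 hr ambient; Alexa 594 FP and total fluorescence read at 555/632 nm.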
On the % scale 0 is the no-effect control and ±100 the full control effect; potency means the concentration at half of the fitted maximal effect; tags describe the fitted curve by direction and shape or compound fluorescence and quenching.

SMILES	activity change, negative = decrease [%]	Potency
Cc1cc(Nc2ccccc2)n(C(=O)c2ccc(N)cc2)n1		25.1 µM [quencher] (active)
c1cnc(Nc2nc(-c3ccc4ccccc4c3)cs2)nc1	-6.05	
CCOc1ccccc1C(=O)NCC(c1ccc(N(C)C)cc1)N1CCCC1 (stereo unspecified)	4.45	
COc1ccc2nc(Nc3nc4ccc(NC(C)=O)cc4s3)sc2c1		12.6 µM [quencher] (active)
Cc1c(C(=O)Nc2cccc(Cl)c2)oc2ccc(S(=O)(=O)N3CCOCC3)cc12	-21.2	
CN1C(=O)C(CC(=O)Nc2ccccc2)S/C1=N/c1nccs1 (stereo unspecified)	-2.38	
COc1ccc(-c2nc3scc(CCNS(=O)(=O)c4cc(F)ccc4OC)n3n2)cc1OC	-16.3	
COc1ccc(OC)c(Nc2nc(-c3ccc(O)c(O)c3)cs2)c1		14.1 µM [quencher] (active)
CCOC(=O)c1csc(NC(=O)Nc2cccc(OC)c2)n1	-1.36	
Fc1ccc(CSc2nc(NCc3ccccc3)c3ccccc3n2)cc1	-11.1	
CCOc1ccc(CNC(=O)Cn2cc3c(n2)-c2c(oc(C(=O)N4CCCC4)c2C)CC3)cc1	-13.1	
CCOc1cc(C2C(C(=O)OC(C)C)=C(C)NC3=C2C(=O)CCC3)cc([N+](=O)[O-])c1O (stereo unspecified)	-9.75	
COc1cc(OC)c(OC)cc1/C=C/c1nc2cc3ccccc3cc2c(=O)n1-c1ccc(F)c(Cl)c1	-17.3	
O=c1cc(O)nc(SCc2ccccc2Cl)[nH]1	-4.9	
Cc1cc(C)cc(NC(=S)NCCc2c[nH]c3ccccc23)c1		15.8 µM [quencher] (active)
COc1ccc(CCNC(=O)Cn2c(=O)cc(C(F)(F)F)c3c(C)nn(C)c32)c(OC)c1	-5.48	
CN(C)CCCNC(=O)c1ccc2[nH]c3ccccc3c2c1	0.618	
CCN(CCCNC(=O)c1ccc(Sc2ccc(C)cc2)c(NC(C)=O)c1)c1cccc(C)c1	-23.8	
Cc1cccc(C(=O)N2c3nc(-c4ccco4)nn3C3(CCCCC3)[C@@H]3CCCC[C@@H]32)c1	-1.79	
O=C(Nc1ccccc1F)C(c1ccccc1)N1Cc2ccccc2C1=O (stereo unspecified)	-6.79	
COc1ccc(/C=N/Nc2ncnc3sc4c(c23)CCCC4)cc1O		14.1 µM [quencher] (active)

SMILES	activity change, negative = decrease [%]	Potency
Cc1ccc(C)c(N2CCN(C(=O)C3CCC(CNS(=O)(=O)c4cccs4)CC3)CC2)c1 (stereo unspecified)	-20	
O=C(Cc1ccccc1)NCc1ccc(F)cc1	-0.209	
CCCCNc1nc2c(c(=O)n(C)c(=O)n2C)n1Cc1cccc(OC)c1	-15.7	
O=C(Nc1nncs1)c1ccccc1NS(=O)(=O)c1cccs1	-4.18	
CCOc1cc(-c2cc(-c3ccc(OC)cc3)nc(N)c2C#N)ccc1O	-26	
O=C(Cn1cc(/C=N/NC(=O)c2cccc(C(F)(F)F)c2)c2ccccc21)Nc1ccc(F)cc1		8.91 µM [quencher] (active)
CCc1ccc2nc3sc(C(=O)Nc4nnc(CC)s4)c(N)c3cc2c1	-25.2	
CN(c1ccc(OCC(=O)NC2=NCCS2)cc1)S(=O)(=O)c1ccc(F)cc1	-15	
CCN(C(=O)CSc1nnc(C)n2c1cc1occc12)c1ccccc1	-11.2	
Cc1cc(C)cc(NC(=S)NCc2ccc(F)cc2)c1	-2.29	
Cc1ccc2c(=O)c(C(=O)c3ccc(Cl)cc3)cn(CC(=O)NC3CCCCC3)c2n1	-5.5	
CCOc1cc(CNC(=O)c2sc3ncnc(N(C)C4CCCCC4)c3c2C)ccc1OC	-2.89	
Cc1[nH]c2ccccc2c1CCN(Cc1cccs1)C(=S)NC(C)(C)C	-17.2	
COc1ccc(CCNC(=O)c2nn(C)c3c2CSc2ccccc2-3)cc1OC		10 µM [quencher] (active)
CC(C)Cn1c(C2CC(=O)N(c3ccccc3Cl)C2)nc2ccccc21 (stereo unspecified)	-3.59	
CCOC(=O)c1c(NC(=O)CSc2cn(CC)c3ccccc23)sc2c1CCC2	-27.5	
CCOc1ccccc1CNC(=O)c1cnc2c(-c3ccc(OCC)c(OCC)c3)c(C)nn2c1C	-23.8	
COc1ccc(CCNC(=O)C(=O)NCC(c2ccco2)S(=O)(=O)c2cccs2)cc1OC (stereo unspecified)	-16.5	
COc1ccc(/C=N/NC(=O)c2ccncc2)cc1CN1CCCc2ccccc21		14.1 µM [quencher] (active)
Oc1ccc(/C=N/NC2=NCCCCC2)c(O)c1	-10.3	
Cc1ccc(NC(=O)NC(C)c2c(-n3cccc3)sc(C)c2C)c(C)c1 (stereo unspecified)	-9.91	

SMILES	activity change, negative = decrease [%]	Potency
O=C(O)c1ccc(NC(=O)c2cn(-c3ccccc3)nc2-c2ccc(Cl)cc2)cc1	-7.53	
CCN1CCN(CCCNC(=O)c2cnn(-c3ccc(C)cc3C)c2C2CCN(C(=O)OC(C)(C)C)CC2)CC1	-19.1	
CCOc1ccc(-n2c(C)nc3c(cnn3-c3ccc(C)cc3)c2=O)cc1	-2.79	
Cc1ccc(Nc2ccc3cc(S(=O)(=O)N4CCCCC4)ccc3n2)cc1F		7.08 µM [quencher] (active)
COc1cccc(-c2nc(Nc3ccncc3)c3ccccc3n2)c1		10 µM [quencher] (active)
Oc1ccc(/C=N/Nc2nc(-c3ccccc3F)nc3ccccc23)c(O)c1		5.01 µM [quencher] (active)
Cc1cc2c(cc1S(=O)(=O)CCC(=O)Nc1ccc(OC(F)(F)F)cc1)OCC(=O)N2	-24.4	
O=C(CSCc1cnn(-c2ccccc2)c1-n1cccc1)NCc1ccccc1Br	-5.24	
Cc1nc2ccn(Cc3cccnc3)c(=O)c2cc1C(=O)N1CCN(c2ccccc2F)CC1	-0.563	
O=C(Nc1ccc(S(=O)(=O)N2CCC(c3nc4ccccc4s3)CC2)cc1)c1ccccc1F	2.89	
Cc1ccc(S(=O)(=O)NCc2nc3nc(C)cc(C)n3n2)cc1	-11	
Cn1c(=O)c2c(nc(NCCc3ccccc3)n2Cc2ccccc2Br)n(C)c1=O	0.274	
CCOc1ccccc1CNC(=O)Nc1cn(CC(C)C)c(=O)c2ccccc12	-18.9	
Cc1ccc(-c2csc(-c3cc(C)on3)n2)cc1	-7.55	
CCOC(=O)c1c(S(=O)(=O)NCC(=O)Nc2ccc(Cl)c(C(F)(F)F)c2)c(C)n(C)c1C	-29.9	
CCN(CC)c1ccc2c(Nc3ccccc3)c(C=O)c(=O)oc2c1	-7.21	
O=C(CC1SC(=Nc2ccccc2)N(Cc2ccccn2)C1=O)Nc1cccc(Cl)c1 (stereo unspecified)		10 µM [quencher] (active)
Cc1ccc(Cl)cc1NC(=O)CCS(=O)(=O)c1ccc(Br)s1	-2.67	
Cc1ccccc1Nc1nn2c(=O)c3ccc(C(=O)NCCc4ccc(Cl)cc4)cc3nc2s1	-23.6	
